# In PubChem BioAssay (NCI):
# This is part of a sample that, as a whole, favours compounds with a hit. Of some 83,000 tested, about 20% had one in any assay.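 Note: values are percent growth. 100 is the growth of untreated cells, values between 100 and 0 indicate rising inhibition; between -100 and 0 indicates cell death.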 Values without a mark were called inactive. Active and inactive are the calls of the source. Rule for the calls: active = growth percent below 10; inactive = the rest.
# Test system: MCF7 breast
# Test: NCI-60 one-dose screen, 48 h (100 = growth as untreated, 0 = no growth, -100 = all killed)
# Conditions: 10 µM unless noted
row,SMILES,growth
1,CC(Sc1nc2sc3c(c2c(=O)n1-c1ccc(Cl)cc1)CCCC3)C(=O)Nc1nc(-c2ccc(Br)cc2)cs1 (stereo unspecified),91.8%
2,C[C@@H](Nc1ncnc2ccc(-c3cnc(N)nc3)cc12)c1ccc(F)cc1,82.5%
3,CC1(C)CC[C@]23CC[C@]4(C)[C@H](CC[C@@H]5[C@@]6(C)CCCNC(C)(C)[C@@H]6CC[C@]54C)[C@H]2[C@H]1OC3,-25% (active)
4,COc1ccc(C(=O)c2nc3ccccc3n2CC(=O)c2ccc(Cl)cc2)cc1,11.9%

# Test system: HCT-116 colon
# Test: as above
# Conditions: 10 µM unless noted
row,SMILES,growth
1,CCCCCN1C=C/C(=C\C(=O)N(C)c2ccc(Oc3ccccc3)cc2)c2ccccc21,58.7%
2,CNC(=O)c1cncc(Cn2nc(C)c(NC(=O)c3ccc(COc4ccc(C(F)(F)F)cc4C)cc3)c2C)c1,44.7%
3,Nc1c(C(=O)Nc2ccnc3ccccc23)sc2nc3c(cc12)CN(Cc1ccccc1)CC3,45%
4,CC1=C(C(=O)/C=C/c2ccc(N(C)C)cc2)C(c2ccccc2)NC(=S)N1 (stereo unspecified),101%
5,Nc1nc(Nc2ccccc2SSc2ccccc2Nc2nc(N)nc(-c3cccs3)n2)nc(-c2ccsc2)n1,84.9%
6,COc1cc2c(cc1OC)C(=O)/C(=C/c1cc(C)c(O)c(C)c1)S2,23.1%
7,COc1cc2c(=O)n(CCCN(C)C)c3c4cc5c(cc4ccc3c2cc1OC)OCO5,30.6%
8,CCN(CC)CC[n+]1cc2cc(OC)c(OC)cc2c2ccc3cc4c(cc3c21)OCO4,-83% (active)
9,O=C(Nc1ccc(NC(=O)c2cc(=O)[nH]c3ccccc23)cc1)Nc1cccc(Cl)c1,82%
10,COc1ccc(/C=C2\Oc3cc(OCCCN4CCCCC4)ccc3C2=O)cc1OC,76%
11,Cc1nc(N)nc(N[C@@H](C)c2nc3cccc(NCc4ccc(C(=O)NO)cc4)c3c(=O)n2-c2ccccc2)n1,56.3%
12,Cc1ccc(/C=N/NC(=O)CSc2nc3ccccc3c(=O)n2Cc2ccc(S(N)(=O)=O)cc2)cc1,97.8%
13,COc1cc(/C(C)=C(\c2ccc(Cl)cc2)c2ccc(OCCN3CCCC3)cc2)ccc1F,39.2%
14,COc1cc2nc(-c3ccc(Cl)cc3)cc(OCCCN3CCOCC3)c2cc1OC,21.1%
15,COc1ccc(NC(N)=NCCCOc2ccc(F)cc2)cc1,54%
16,COC(=O)CNC(=O)[C@]12CCC(C)(C)C[C@H]1C1=CC[C@@H]3[C@@]4(C)Cc5c([nH]c6ccccc56)C(C)(C)[C@@H]4CC[C@@]3(C)[C@]1(C)CC2,95%
17,C[C@H]1[C@H](C)CC[C@]2(C(=O)Nc3ccc4ncccc4c3)CC[C@]3(C)C(=CC[C@@H]4[C@@]5(C)CCCNC(C)(C)[C@@H]5CC[C@]43C)[C@H]12,-100% (active)
18,COc1cc(NC(C)CCCNC(=O)CCC(=O)NCCCNCCCCCCCCCCNCCCNC(=O)CCC(=O)NCCCC(C)Nc2cc(OC)cc3cccnc23)c2ncccc2c1 (stereo unspecified),69.4% [8 µM]
19,CCCCCN1C=C/C(=C\C(=O)n2ccc3ccccc32)c2ccccc21,72.6%

row,SMILES,growth
1,Cc1cc2nc3c4ccc(Br)cc4n(CCN(C)C)c3nc2cc1C,9.24% (active)
2,CC1(C)CC(=O)C2=C(C1)N(c1ccc(F)cc1F)C(N)=C(C#N)C2c1cc(Br)ccc1F (stereo unspecified),80.9%
3,C[C@H]1[C@H](C)CC[C@]2(C(=O)NCC#CCN3CCN(C)CC3)CC[C@]3(C)C(=CC[C@@H]4[C@@]5(C)Cc6c([nH]c7ccccc67)C(C)(C)[C@@H]5CC[C@]43C)[C@H]12,25.8%
4,COc1cc2nc(-c3ccc(C(F)(F)F)cc3)cc(OCCCN3CCOCC3)c2cc1OC,15.1%
5,O=C1c2c(c3c4cccc(F)c4[nH]c3c3ccc4ccccc4c23)C(=O)N1O,16.9%
6,O=C1OC(Cc2ccccc2)C1c1ccccc1 (stereo unspecified),90.8%
7,COc1cccc(/C=N/NC(=O)c2cnn3c2NC(c2ccccc2)C3)c1Oc1ccccc1 (stereo unspecified),55.6%
8,COc1ccc(NC(=O)c2cc(NCc3cc(O)ccc3O)ccc2O)cc1,96.9%
9,COc1cc2nc(-c3ccc(Cl)cc3)cc(OCCCN3CCCC3)c2cc1OC,23.4%
10,COc1ccc(C/C(=C(\C)c2ccc(OCCN3CCCC3)cc2)c2ccc(OCCN3CCCC3)cc2)cc1,24.9%
11,COc1cc(NC(C)CCCNC(=O)CCC(=O)NCCCNCCCCCCCCNCCCNC(=O)CCC(=O)NCCCC(C)Nc2cc(OC)cc3cccnc23)c2ncccc2c1 (stereo unspecified),52.5%
12,COc1ccc(Cc2cnc(NC(=O)c3ccc4c(c3)OCCO4)s2)cc1,7.75% (active)
13,CC(=O)N1c2ccccc2NC2=C(C(=O)NC2(C)C)C1c1ccco1 (stereo unspecified),87.8%
14,O=S(=O)(NCCNc1nccc(-c2c(-c3cccc(F)c3)nc3sccn23)n1)c1ccc(Cl)cc1,34%
15,CC(Sc1nc2sc3c(c2c(=O)n1-c1ccc(Cl)cc1)CCCC3)C(=O)Nc1nc(-c2ccc(Br)cc2)cs1 (stereo unspecified),93.4%
16,C[C@@H](Nc1ncnc2ccc(-c3cnc(N)nc3)cc12)c1ccc(F)cc1,85.3%
17,CC1(C)CC[C@]23CC[C@]4(C)[C@H](CC[C@@H]5[C@@]6(C)CCCNC(C)(C)[C@@H]6CC[C@]54C)[C@H]2[C@H]1OC3,-99.4% (active)
18,COc1ccc(C(=O)c2nc3ccccc3n2CC(=O)c2ccc(Cl)cc2)cc1,10.3%
